# A selection: hits, their analogues and other compounds. The true share with any hit is near 1.9%.
# NSD2 HMT inh – NSD2 histone methyltransferase inhibitors, primary screen, biochemical, AlphaScreen, single concentration, set 2. inhibition, % at 12.5 µM. NSD2 peptide methylation, 120 min. 0.54% of 310,000 active. AID 743445, 2014. Histone-lysine N-methyltransferase NSD2 (Homo sapiens), O96028; in the data active means inhibition above about 50%
# Target sequence (O96028 whole entry, looked up): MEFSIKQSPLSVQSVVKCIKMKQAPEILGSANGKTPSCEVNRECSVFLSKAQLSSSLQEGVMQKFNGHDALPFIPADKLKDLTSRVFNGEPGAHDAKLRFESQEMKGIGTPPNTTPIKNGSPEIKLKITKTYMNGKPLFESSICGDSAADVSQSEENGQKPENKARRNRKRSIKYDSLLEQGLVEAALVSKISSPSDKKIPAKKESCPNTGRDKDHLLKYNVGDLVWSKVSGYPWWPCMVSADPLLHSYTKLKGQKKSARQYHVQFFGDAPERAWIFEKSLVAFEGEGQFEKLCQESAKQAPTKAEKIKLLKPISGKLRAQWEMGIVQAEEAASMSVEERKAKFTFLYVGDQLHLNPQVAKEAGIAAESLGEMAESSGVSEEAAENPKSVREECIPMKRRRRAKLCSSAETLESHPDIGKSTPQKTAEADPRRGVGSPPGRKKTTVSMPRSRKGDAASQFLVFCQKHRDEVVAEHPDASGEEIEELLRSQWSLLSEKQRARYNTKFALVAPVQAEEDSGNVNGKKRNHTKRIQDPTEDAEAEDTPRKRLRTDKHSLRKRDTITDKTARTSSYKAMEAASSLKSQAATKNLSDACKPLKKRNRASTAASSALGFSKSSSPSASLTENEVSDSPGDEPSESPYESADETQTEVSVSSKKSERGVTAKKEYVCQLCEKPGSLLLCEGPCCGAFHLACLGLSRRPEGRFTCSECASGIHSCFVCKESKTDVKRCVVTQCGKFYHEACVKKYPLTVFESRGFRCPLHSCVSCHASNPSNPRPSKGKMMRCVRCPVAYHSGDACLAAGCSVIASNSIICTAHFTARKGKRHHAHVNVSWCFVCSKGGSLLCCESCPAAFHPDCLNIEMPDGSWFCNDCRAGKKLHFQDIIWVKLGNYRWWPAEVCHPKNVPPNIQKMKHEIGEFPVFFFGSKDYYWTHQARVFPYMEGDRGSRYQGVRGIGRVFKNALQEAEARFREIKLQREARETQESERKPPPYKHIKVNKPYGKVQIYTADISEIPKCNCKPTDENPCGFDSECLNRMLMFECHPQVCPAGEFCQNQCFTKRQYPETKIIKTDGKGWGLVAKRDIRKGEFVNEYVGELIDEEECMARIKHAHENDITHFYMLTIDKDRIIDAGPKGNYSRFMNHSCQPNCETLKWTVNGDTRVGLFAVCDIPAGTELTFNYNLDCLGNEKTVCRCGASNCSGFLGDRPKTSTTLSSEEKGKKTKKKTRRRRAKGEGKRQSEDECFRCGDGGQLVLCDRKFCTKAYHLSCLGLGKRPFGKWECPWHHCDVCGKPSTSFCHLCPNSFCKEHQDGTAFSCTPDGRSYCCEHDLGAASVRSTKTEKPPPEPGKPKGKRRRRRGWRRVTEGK
# Pemphigus Ab inh – inhibitors of pemphigus antibody binding to DSG3, primary screen, biochemical, bead-based, flow cytometry, scFv-GFP; Desmoglein-3 (Homo sapiens), P32926; binding (percent of control), % at 10 µM; DSG3-coupled beads, scFv-anti-DSG3-GFP binding; hits give low values; 0.48% of 310,000 active;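 active means binding more than 3 SD below its plate's average and above zero; inconclusive means below that plate limit but binding exactly zero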;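 further: hits lower antibody fragment binding to DSG3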
# CaV13 ICDI inh – Disruptors of the CACNA1D IQ motif to Ca2+-dependent inactivation inhibitor domain association, primary screening, Förster resonance energy transfer in intact living …. HEK cells, CFP/YFP FRET ICDI-IQ, plate reader, 10 min; percent FRET-ratio fall versus neutral wells. inhibition, % at 12.3 µM. AID 743397. 0.098% of 340,000 active;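 active means mean replicate inhibition of at least 30% and at least 1% of replicates passing that level; inconclusive means only one of the two criteria is met; inactive means neither criterion is met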
# Vif imaging – HIV Vif self-association inhibitors, primary screen, imaging, HEK293T, single point | HEK293T cells, Vif self-association by quenched fluorescence, 24 h | inhibition, % at 7.49 µM | 0.35% of 340,000 active; in the data active means inhibition above about 50%, passing the limit was not always enough; inconclusive means no clear call, values can overlap the other calls; inactive means below about 31%
# ATG4B inhibitor – ATG4B protease inhibitors, primary screen, biochemical, fluorescence, uHTS; Cysteine protease ATG4B (Homo sapiens), Q9Y4P1; ATG4B cleavage of LC3-PLA2, NBD-HPC fluorescence, 1 h; inhibition, % at 8.33 µM; 0.51% of 340,000 active; AID 504462, 2011; in the data active means inhibition above about 40%
# Glyco luc inh – increase of ERlucT glycosylation luciferase signal, primary screen, N-linked glycosylation inhibitor project, D54 ERlucT cells, luminescence, set 2; AID 588692, 2011; reporter increase, % at 12.5 µM; 0.23% of 360,000 active; D54 ERlucT glycosylation luciferase reporter, 24 h; percent of 100 nM tunicamycin response;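 active means mean luciferase reporter signal, scaled so untreated is 0 and the glycosylation-blocking control 100, at or above a set limit in every replicate; inconclusive means mean reaches the limit but not every replicate does; inactive means mean below the limit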;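 further: luciferase carries N-glycosylation sites so blocking glycosylation raises the light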
# Numbers stand for hits; n = inactive; u = inconclusive; x = no result given.
SMILES,NSD2 HMT inh,Pemphigus Ab inh,CaV13 ICDI inh,Vif imaging,ATG4B inhibitor,Glyco luc inh
CCCN(S(=O)(=O)c1ccccc1F)S(=O)(=O)c1ccccc1Br,n,x,n,n,n,n
Cc1cc(C)c(OCCOCCN2CCCC2)c(C)c1,n,n,n,n,n,n
O=C1c2ccccc2C(=O)N1Cc1nn2c(-c3ccc(Cl)cc3)nnc2s1,n,59,n,n,n,n
COc1ccc(C(=S)N2CCC(C(N)=O)CC2)cc1Br,n,n,n,n,n,n
CC1=C(C(=O)N2CCN(c3cc(C)ccc3C)CC2)C2(CCCCC2)OC1=O,x,n,47,n,n,n
CC1CCCN(C(=O)c2ccc3c(=O)n4nc(Nc5ccccc5)sc4nc3c2)C1 (stereo not drawn),n,n,n,n,x,n
COc1ccc(CN2CCNC(=O)C2CC(=O)NCCc2cnccn2)cc1C (stereo not drawn),n,n,n,n,n,n
COc1cc(NC(=O)COc2ccccc2[N+](=O)[O-])ccc1NC(=O)c1cccs1,n,n,n,53,n,n
CCN1CCN(c2nc3c(c(=O)[nH]c(=O)n3C)n2CCSc2nc3ccccc3s2)CC1,x,n,n,n,n,n
O=C(CN1CCN(Cc2ccc(Cl)cc2)CC1)N/N=C/C=C/c1ccccc1[N+](=O)[O-],n,n,n,n,n,n
Cc1ccc(NC(=O)COC(=O)C(NS(=O)(=O)c2ccc(Cl)cc2)C(C)O)c(Br)c1 (stereo not drawn),n,53,n,n,n,n
Cc1cccc2cc(CN(CC3CCCO3)C(=O)NC3CCCCC3)c(=O)[nH]c12 (stereo not drawn),n,x,n,68.5,n,n
Cc1ccc(C)c(S(=O)(=O)NCC(=O)N2CCCC2)c1,n,n,n,n,n,n
COc1ccc(S(=O)(=O)NC(=O)C2(C)CCN2C(=O)CCc2ccc(Cl)cc2Cl)cc1 (stereo not drawn),n,x,n,n,x,n
CC(=O)NCCNc1nc(NC(C)C)nc2ccsc12,n,x,n,n,x,n
COc1ccc(NC(=O)COC(=O)CCc2ccccc2)c(OC)c1,n,48.3,n,n,n,n
Cc1ccc(CNC(=O)CSc2ccsc2[N+](=O)[O-])cc1,n,n,n,n,n,n
COCCN1CC(=O)N(c2cccc(C)c2C)C(c2ccc(Cl)cc2)C1=O (stereo not drawn),n,n,n,n,n,n
CC(C)(C)[C@H]1CCC(=O)N([C@H](CSc2ccccc2)Cc2ccccc2)CC1,x,n,34,x,n,n
O=C(NCc1ccccc1)C(c1cc2ccccc2o1)n1c(=O)c(-c2cc3ccccc3[nH]2)nc2ccccc21 (stereo not drawn),x,x,n,x,x,x
O=C(Nc1ccc(F)cc1)Nc1ccc([N+](=O)[O-])cn1,n,54,n,n,n,n
O=C(N/N=C/c1ccccn1)c1cc(-c2ccncc2)nc2ccccc12,n,n,n,n,n,41
CC(=O)Oc1cc(C(=O)OCC(=O)NC23CC4CC(CC(C4)C2)C3)cc(OC(C)=O)c1OC(C)=O,x,u,n,67,n,n
CCN(CC)c1ccc(N=Nc2nn(C)c(C)c2[N+](=O)[O-])cc1,n,n,n,n,n,n
Cc1ccc(Nc2nnc(SCn3nnc4ccccc4c3=O)s2)cc1,n,n,x,n,n,n
SMILES,NSD2 HMT inh,Pemphigus Ab inh,CaV13 ICDI inh,Vif imaging,ATG4B inhibitor,Glyco luc inh
O=C(Nc1ccc(N2CCOCC2)c(Cl)c1)c1cc2ccccc2o1,n,n,x,92,n,n
COc1ccc(C(=O)/C=C/Nc2cccc(C)n2)cc1OC,n,n,x,60,n,n
CC(=O)NC(C)(c1ccccc1)c1nc(-c2csc3ccccc23)cs1 (stereo not drawn),n,x,n,u,x,n
Cc1oc(/N=C/c2ccc(F)cc2)c(C#N)c1C,n,n,82,n,n,n
Nc1n[nH]c(C(F)(F)F)c1-c1ccccc1,n,n,n,n,n,n
COc1ccc(Oc2cc(C)nc(Cl)n2)nn1,n,n,n,n,n,n
C[C@H](NS(=O)(=O)c1ccc2c(c1)OCCCO2)C(=O)N1CCN(Cc2ccccc2)CC1,n,n,n,n,n,n
COc1cc(C(=O)OCn2nnc3ccccc3c2=O)cc(OC)c1OC,n,x,n,n,n,n
CSc1nc(C2CC2)cc(-c2cccs2)c1C#N,n,8.8,x,n,n,n
CC12C(=O)N(c3nccs3)C(=O)C1C1C=CC2C1 (stereo not drawn),n,n,n,n,n,n
CC(O)CN=c1cc(-c2ccccc2)oc2ccc(Cl)cc12 (stereo not drawn),n,n,x,n,n,29
CCOC(=O)c1cc2c(=Cc3ccc(N(C)C)cc3)c3ccccc3n2[n+]1C,n,x,n,n,n,40
COC(=O)c1cc(Cl)c(NC(=O)c2cc3ccccc3o2)cc1OC,n,n,x,63,n,n
Cc1cc2cc(CNC(=S)Nc3ccc(OC(F)F)cc3)ccc2n1C,x,62.5,n,n,n,n
Cc1ccc(/C=N\NC(=O)c2cncc(Br)c2)o1,n,n,n,n,n,n
Cc1cccn2cc(CNS(=O)(=O)c3ccc4ccccc4c3)nc12,n,n,n,n,n,n
Cc1ccc(C)c(OCc2cc(C(=O)N3CCN(c4ccccc4)CC3)no2)c1,n,n,n,n,n,n
O=C1Nc2ccccc2S/C1=C/Nc1cccc(Cl)c1,n,n,n,123,n,n
O=[N+]([O-])c1ccc(Cl)c(S(=O)(=O)Nc2ccc3cn[nH]c3c2)c1,n,x,n,n,n,n
CC(C)CNC(=O)c1ccccc1NC(=O)CN(c1ccccc1)S(=O)(=O)N(C)C,n,53.6,n,n,n,n
COc1ccc(C(=O)CCc2ccc(OC)c(OC)c2)cc1,n,n,n,n,n,n
NC(=O)C1CCN(C(c2ccccc2F)c2nnnn2Cc2ccco2)CC1 (stereo not drawn),x,x,n,n,n,n
Cc1nn(CC(=O)NCc2ccccc2)c(C)c1[N+](=O)[O-],n,n,x,n,n,n
Nc1ccc2nc(-c3cccc(-c4nc5ccc(N)cc5[nH]4)c3)[nH]c2c1,n,73,n,n,n,n
CCCn1c(N2CCN(S(=O)(=O)Cc3ccccc3)CC2)nc2ccccc21,n,56,n,n,n,n
COc1cccc(/C=N/N(C)C2=NS(=O)(=O)c3ccccc32)c1O,n,80,n,n,n,n

# Screens from PubChem BioAssay.
